CBX7 AlphaScr: CBX7 inhibition, primary AlphaScreen. AID 1224903. O95931. AlphaScreen His6-CBX7 / biotin-H3K27me3 peptide binding; hits give low values. 66,000 tested, 1.1% active. normalised signal (fraction of DMSO) (test concentration not listed); in the data active = normalised signal below about 0.5
Target sequence (O95931 whole entry, looked up): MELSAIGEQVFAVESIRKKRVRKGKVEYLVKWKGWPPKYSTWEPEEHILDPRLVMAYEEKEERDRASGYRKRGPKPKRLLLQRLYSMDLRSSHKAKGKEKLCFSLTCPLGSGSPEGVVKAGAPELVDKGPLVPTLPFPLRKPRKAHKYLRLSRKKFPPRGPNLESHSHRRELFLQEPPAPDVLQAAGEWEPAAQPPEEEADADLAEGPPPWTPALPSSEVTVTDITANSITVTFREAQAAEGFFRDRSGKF
A number is an active result; – = inactive. This excerpt belongs to a sample that is enriched for hits.

SMILES	CBX7 AlphaScr
CC(C)CN(CC(C)C)S(=O)(=O)c1ccc(C(=O)Nc2nnc(-c3cccs3)o2)cc1	–
CCOC(=O)N1CCc2c(sc(NCc3cccs3)c2C(=O)Nc2cc(OC)ccc2OC)C1	0.47
CCCSCCCNC(=O)C1CCCN(c2nc3ccc(OCC)cc3s2)C1 (configuration not stated)	–
O=C(Nc1ccc2oc(-c3ccncc3)nc2c1)c1ccc(-c2ccc(F)cc2)o1	0.405
Cn1c2ccccc2c2c(C(=O)N3CCN(c4ccccc4F)CC3)cn(C3CCCCC3)c(=O)c21	–
O=C(NCc1ccccn1)c1cc(Nc2cccc(C(F)(F)F)c2)nc2ccccc12	–
Cc1nn(-c2ccccc2)c(Cl)c1C(=O)Nc1ccc(C)c2cccnc12	–
CC(C)(C)n1cnc2cc(NCc3cccc(Br)c3)ccc21	–
COc1cccc(Nc2nc(-c3ccc(Cl)c(Cl)c3)cs2)c1	0.44
CCN(C(=O)Cn1nc(Cc2cccnc2)c2ccccc2c1=O)c1cccc(C(F)(F)F)c1	–
CC(C)(C)c1ccc(C(=O)Nc2ccc3oc(-c4ccc(Cl)cc4)nc3c2)cc1	–
CN(C)c1ccc(Nc2nc(-c3ccccc3Cl)nc3ccccc23)cc1	0.305
Fc1ccc(-c2nc(-c3ccccc3)c(-c3cccs3)[nH]2)cc1	–
O=C(NC1CCCCC1)C1c2cccn2CC(=O)N1Cc1ccc2c(c1)OCO2 (configuration not stated)	–
O=C(O)c1ccc(-c2nc(-c3cccc(Cl)c3)c(-c3ccccc3)[nH]2)cc1	–
O=C(Nc1ncc(Cc2ccccc2Cl)s1)c1cccc2ccccc12	–
CC(Nc1oc(COc2ccccc2F)nc1C#N)c1ccccc1 (configuration not stated)	–
CCCCn1cnc2cc(NCc3ccccc3Cl)ccc21	0.22
COc1cccc(Nc2nc(-c3ccc(-c4ccccc4)cc3)cs2)c1	–
CCCCN1C(=O)C(O)(CC(=O)c2ccc(C(C)C)cc2)c2cc(Br)ccc21 (configuration not stated)	–
Cc1ccc(OCCn2c(C3CC(=O)N(c4cccc(C)c4C)C3)nc3ccccc32)cc1 (configuration not stated)	–
Cc1ccc(-c2nc(CS(=O)(=O)CC(=O)NC3CCCC3)c(C)o2)cc1	–
O=C(Nc1cccc(Cl)c1Cl)c1cc(-c2cccs2)nc2ccccc12	–
Cc1ccc(Cl)c(OCC(O)Cn2cnc3cc(C)c(C)cc32)c1 (configuration not stated)	–
Oc1ccc(C2(c3ccc(Cl)cc3)CCCCC2)cc1	–
SMILES	CBX7 AlphaScr
O=C(Nc1ccc2oc(-c3ccncc3)nc2c1)c1ccc(-c2ccc(Cl)cc2)o1	–
CCCCN(CCCC)S(=O)(=O)c1ccc(C(=O)Nc2ccccc2-c2nc3ccccc3[nH]2)cc1	–
COCCN(CCOC)S(=O)(=O)c1ccc(C(=O)Nc2nnc(C)o2)cc1	0.0057
Cc1ccc(-n2c3c(cc(C(=O)NCCCn4ccnc4)c2=O)C(=O)CC(C)(C)C3)cc1	–
O=C(Nc1ccccc1F)C1CCN(S(=O)(=O)c2ccc(F)cc2)CC1	–
N#Cc1nc(COc2ccccc2F)oc1NCCc1ccccc1	0.49
CCCN1CCN(CCCNC(=O)Cn2nc(Cc3ccncc3)c3ccccc3c2=O)CC1	–
CCCCCn1c(C(C)NC(=O)Cc2ccccc2)nc2ccccc21 (configuration not stated)	–
COc1ccccc1-n1cnc2cc(NCc3ccc(N(C)C)cc3)ccc21	0.24
COc1ccc(CC(=O)Nc2nnc(C3CCCCC3)s2)cc1OC	–
Cc1ccc(C(=O)Nc2c3c(nn2-c2cccc(Cl)c2)CSC3)cc1C	–
Cc1ccc(-c2noc(CCC(=O)N3CCN(c4ccc(F)cc4)CC3)n2)cc1	–
COc1ccc(C(=O)Nc2cc(-c3nc4cc(C(C)C)ccc4o3)ccc2Cl)cc1	–
COc1ccc(N2CCN(c3oc(COc4cccc(C)c4)nc3C#N)CC2)cc1	0.49
COc1ccc(-n2c3c(cc(C(=O)Nc4ccccc4Cl)c2=O)C(=O)CC(C)(C)C3)cc1	–
COc1ccc(CNC(=O)C2CCCN(Cc3nc(-c4ccc(Cl)cc4)oc3C)C2)cc1 (configuration not stated)	–
Cc1nc2nc[nH]n2c(=O)c1Cc1ccccc1	–
COCc1nnc(NC(=O)c2ccc(S(=O)(=O)N(C)c3ccccc3)cc2)o1	–
CCCCCCCNC(=O)COc1ccc2c(c1)C(=O)CC(C)(C)O2	–
COc1ccccc1CNC(=O)c1ccc2c(c1)NC(=O)c1ccccc1S2(=O)=O	–
Cc1ccc(NC(=O)c2cnn(-c3ccc(F)cc3)c2C2CCNCC2)cc1	–
Cc1ccc(OCc2nc(C#N)c(N3CCC(Cc4ccccc4)CC3)o2)cc1	–
COc1cc(/C=C/c2cc(C(F)(F)F)[nH]c(=O)n2)ccc1OCc1ccc(Cl)cc1Cl	0.26
O=C(CC1(O)C(=O)Nc2ccccc21)c1ccccc1C(F)(F)F (configuration not stated)	–
Cc1cccc(N2C(=O)CC(N3CCN(C/C=C/c4ccccc4)CC3)C2=O)c1 (configuration not stated)	–
COc1ccc(C(=O)Nc2cccc(-c3nc4ccccc4o3)c2)cc1OC	–

High-throughput results: PubChem, Bradner/Qi Labs at DFCI
